Assay results: PubChem BioAssay (EPA / NIEHS)
Results filed as inconclusive are left out. Activity calls are given as the source filed them. How the source made its calls: active means hit-call score of the fitted dose curve at least 0.9, where 1 is the maximum; inconclusive means response in the unintended direction; inactive means score below 0.9.

Experiment: Tanguay_ZF_120hpf_PFIN_legacy: (Legacy) Oregon State University Tanguay Lab 120 Hour Post-fertilization zebrafish Assay for Pectoral Fin Malformation (AID 2283648);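 further: each larva judged yes or no for fin defect by brightfield with dead larvae skipped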
In short: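 Binary pectoral fin malformation call at 120 hpf by brightfield microscopy; 5D wild-type zebrafish, chorion removed at 4 hpf, one embryo per well from 6 hpf, static exposure at 28C; DMSO (0.64% final) as baseline.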

Compound | outcome
OCCOCCO | inactive
Nc1cc(Cl)cc(C(=O)O)c1Cl | inactive
Cc1ccc(N)c(N)c1 | inactive
c1ccc2c(c1)-c1cccc3cccc-2c13 | inactive
O=[N+]([O-])c1ccc(Oc2ccc(Cl)cc2Cl)cc1 | inactive
CS(=O)(=O)NC(=O)c1cc(Oc2ccc(C(F)(F)F)cc2Cl)ccc1[N+](=O)[O-] | inactive
Clc1ccc(C(c2ccc(Cl)cc2)C(Cl)(Cl)Cl)cc1 | inactive
O=P(OCCCl)(OCCCl)OCCCl | inactive
c1ccc2c(c1)oc1ccccc12 | inactive
CCCCCCCCOC(=O)c1ccc(C(=O)OCCCCCCCC)c(C(=O)OCCCCCCCC)c1 | inactive
O=[N+]([O-])C(Br)(CO)CO | inactive
O=C(N[C@H](c1ccccc1)[C@@H]1CN2CCC1CC2)c1c(Cl)ccc(C(F)(F)F)c1Cl | inactive
C=CCc1ccc2c(c1)OCO2 | inactive

Experiment: Tanguay_ZF_120hpf_CFIN_legacy: (Legacy) Oregon State University Tanguay Lab 120 Hour Post-fertilization zebrafish Assay for Caudal Fin Malformation (AID 2283649)
In short: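 Dechorionated Tropical 5D wild-type embryos, one per well from 6 hpf, static exposure to 120 hpf at 28C in 0.64% DMSO. Caudal fin malformation scored by brightfield as present/absent; not scored in dead embryos.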

Compound | outcome
Clc1ccc(Cl)c(Cl)c1 | inactive
OCCOCCO | inactive
Nc1cc(Cl)cc(C(=O)O)c1Cl | inactive
Brc1ccc(Oc2ccccc2)cc1 | inactive
CC(C)(C)C(O)(CCc1ccc(Cl)cc1)Cn1cncn1 (stereo not drawn) | inactive
ClCCOCCCl | inactive
O=[N+]([O-])c1ccc(Oc2ccc(Cl)cc2Cl)cc1 | inactive
Nc1ccc(Cc2ccc(N)cc2)cc1 | inactive
CC(C)(C)OOC(C)(C)CCC(C)(C)OOC(C)(C)C | inactive
Clc1ccc(C(c2ccc(Cl)cc2)C(Cl)(Cl)Cl)cc1 | inactive
CN(C)[C@@H]1C(=O)C(C(N)=O)=C(O)[C@@]2(O)C(=O)C3=C(O)c4c(O)cccc4[C@@](C)(O)[C@H]3C[C@@H]12 | inactive
CCN(CC)CCO | inactive
c1ccc2c(c1)oc1ccccc12 | inactive
O=Cc1ccco1 | inactive
Oc1ccccc1Cl | inactive

Experiment: Tanguay_ZF_120hpf_PIG_legacy: (Legacy) Oregon State University Tanguay Lab 120 Hour Post-fertilization zebrafish Assay for Pigmentation Malformation (AID 2283650);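 further: dechorionated Tropical 5D zebrafish embryos exposed singly from 6 to 120 hpf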
In short: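 Brightfield scoring of pigmentation malformation at 120 hpf, recorded as binary present/absent per larva. Exposure: dechorionated 5D wild-type embryos, one per well, static from 6 hpf at 28C, final DMSO 0.64% (vol/vol). Dead embryos not scored.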

Compound | outcome
Clc1ccc(Cl)c(Cl)c1 | inactive
OCCOCCO | inactive
Nc1cc(Cl)cc(C(=O)O)c1Cl | inactive
Cc1ccc(N)c(N)c1 | inactive
Brc1ccc(Oc2ccccc2)cc1 | inactive
CC(C)(C)C(O)(CCc1ccc(Cl)cc1)Cn1cncn1 (stereo not drawn) | inactive
ClCCOCCCl | inactive
c1ccc2c(c1)-c1cccc3cccc-2c13 | inactive
c1ccc(NNc2ccccc2)cc1 | inactive
CS(=O)(=O)NC(=O)c1cc(Oc2ccc(C(F)(F)F)cc2Cl)ccc1[N+](=O)[O-] | inactive
Nc1ccc(Cc2ccc(N)cc2)cc1 | inactive
CC(C)(C)OOC(C)(C)CCC(C)(C)OOC(C)(C)C | inactive
Clc1ccc(C(c2ccc(Cl)cc2)C(Cl)(Cl)Cl)cc1 | inactive
O=P(OCCCl)(OCCCl)OCCCl | inactive
CN(C)[C@@H]1C(=O)C(C(N)=O)=C(O)[C@@]2(O)C(=O)C3=C(O)c4c(O)cccc4[C@@](C)(O)[C@H]3C[C@@H]12 | inactive
CCN(CC)CCO | inactive
c1ccc2c(c1)oc1ccccc12 | inactive
CCC12COCN1COC2 | inactive
CCCCCCCCOC(=O)c1ccc(C(=O)OCCCCCCCC)c(C(=O)OCCCCCCCC)c1 | inactive
O=C1CCCO1 | inactive
O=Cc1ccco1 | inactive
O=[N+]([O-])C(Br)(CO)CO | inactive
O=C(N[C@H](c1ccccc1)[C@@H]1CN2CCC1CC2)c1c(Cl)ccc(C(F)(F)F)c1Cl | inactive
C=CCc1ccc2c(c1)OCO2 | inactive
Oc1ccccc1Cl | inactive

Experiment: Tanguay_ZF_120hpf_CIRC_legacy: (Legacy) Oregon State University Tanguay Lab 120 Hour Post-fertilization zebrafish Assay for Circulatory Malformation (AID 2283651)
In short: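 Static exposure, 6–120 hpf, 28C, sealed and dark; one dechorionated 5D embryo/well; DMSO 0.64% v/v final. Binary circulation endpoint by brightfield; dead embryos not scored.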

Compound | outcome
Clc1ccc(Cl)c(Cl)c1 | inactive
Nc1cc(Cl)cc(C(=O)O)c1Cl | inactive
Cc1ccc(N)c(N)c1 | inactive
Brc1ccc(Oc2ccccc2)cc1 | inactive
ClCCOCCCl | inactive
O=C(O)C1C2CCC(O2)C1C(=O)O (stereo not drawn) | inactive
c1ccc2c(c1)-c1cccc3cccc-2c13 | inactive
c1ccc(NNc2ccccc2)cc1 | inactive
CS(=O)(=O)NC(=O)c1cc(Oc2ccc(C(F)(F)F)cc2Cl)ccc1[N+](=O)[O-] | inactive
CC(C)(C)OOC(C)(C)CCC(C)(C)OOC(C)(C)C | inactive
Clc1ccc(C(c2ccc(Cl)cc2)C(Cl)(Cl)Cl)cc1 | inactive
CN(C)[C@@H]1C(=O)C(C(N)=O)=C(O)[C@@]2(O)C(=O)C3=C(O)c4c(O)cccc4[C@@](C)(O)[C@H]3C[C@@H]12 | inactive
CCN(CC)CCO | inactive
c1ccc2c(c1)oc1ccccc12 | inactive
CCC12COCN1COC2 | inactive
CCCCCCCCOC(=O)c1ccc(C(=O)OCCCCCCCC)c(C(=O)OCCCCCCCC)c1 | inactive
Clc1ccc(C(c2ccc(Cl)cc2)C(Cl)Cl)cc1 | inactive
O=C1CCCO1 | inactive
O=Cc1ccco1 | inactive
Oc1ccccc1Cl | inactive
